“And” between values parts separate entries of the source, which are not always exact repeats. Equal values may be shown once. Where a structure was tested more than once in an assay, its records may differ in their call. The source made the active and inactive calls. Unless noted, calls follow the shape of the dose curve; as a rule, active = well fitted curve in the direction sought with a large enough effect in the repeat runs; inconclusive = weak or mixed curves; inactive = no such curve, though single readings can be large; an effect the other way counts as inactive or inconclusive.

The nature of assay [1]: qHTS assay to identify small molecule antagonists of the glucocorticoid receptor (GR) signaling pathway - cell viability counter screen (AID 720693). Also: % is scaled to controls: 0 for no effect and ±100 for the full control effect; nearly all actives have a fitted effect of over 55% in size.
Assay [2] in a line: qHTS assay to identify small molecule antagonists of the androgen receptor (AR) signaling pathway - cell viability counter screen (AID 743033; also: nearly all actives have a fitted effect of over 45% in size; also: potency is read from the fitted curve at half-maximal effect). On the technique in general: qHTS replaces the single test concentration by a dilution series.
A short description of assay [3]: qHTS assay to identify small molecule antagonists of the androgen receptor (AR) signaling pathway using the MDA cell line - cell viability counter screen (AID 743041; also: % is scaled to controls: 0 for no effect and ±100 for the full control effect; nearly all actives have a fitted effect of over 45% in size). A digest of the protocol: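 Same-well cytotoxicity was assessed by CellTiter-Fluor in MDA-kb2 AR-luc cells after 16 h of compound treatment under R1881 agonism.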
Assay [4] can be described thus: qHTS assay to identify small molecule antagonists of the thyroid receptor (TR) signaling pathway - cell viability counter screen (AID 743064). Also: nearly all actives have a fitted effect of over 50% in size. Also: potency is read from the fitted curve at half-maximal effect. A digest of the protocol: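 GH3.TRE-Luc cells, 4 h pre-plating; cpd + T3 1 nM final; 37 °C 23.5 h; CellTiter-Fluor 30 min; fluorescence read.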
The nature of assay [5]: qHTS assay to identify small molecule antagonists of the thyroid receptor (TR) signaling pathway (AID 743065). Also: nearly all actives have a fitted effect of over 55% in size. Also: potency is read from the fitted curve at half-maximal effect. Summed up: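 GH3.TRE-Luc rat pituitary cells (two TREs driving luciferase) were dosed with compound, then stimulated with 1 nM T3 (final) for 23.5 h at 37 C. ONE-Glo luminescence was the read-out, with CellTiter-Fluor fluorescence as the cytotoxicity counter-screen.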

Assay [6] relates to thyroid hormone receptor (rat, GH3 cells). The assay can be described thus: qHTS assay to identify small molecule agonists of the thyroid receptor (TR) signaling pathway (AID 743066; calls by dose curve; also: % is scaled to controls: 0 for no effect and ±100 for the full control effect).
The nature of assay [7]: qHTS assay to identify small molecule antagonists of the estrogen receptor alpha (ER-alpha) signaling pathway - cell viability counter screen (AID 743074; calls by dose curve;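 also: HEK293 cells carrying ER-alpha-UAS-bla reporter stimulated with 17beta-estradiol; nearly all actives have a fitted effect of over 45% in size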; also: potency is read from the fitted curve at half-maximal effect).
Assay [8] can be described thus: qHTS assay to identify small molecule antagonists of the estrogen receptor alpha (ER-alpha) signaling pathway using the BG1 cell line - cell viability counter screen (AID 743081).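 Also: compound given together with 17beta-estradiol as the ER stimulus; nearly all actives have a fitted effect of over 45% in size.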 Also: potency is read from the fitted curve at half-maximal effect.
Another assay concerns the target Aromatase (Homo sapiens) (UniProt P11511). The assay is described as follows: qHTS assay to identify aromatase inhibitors (AID 743083). Also: nearly all actives have a fitted effect of over 55% in size. Also: potency is read from the fitted curve at half-maximal effect.
A short description of assay [9]: qHTS assay for identifying genotoxic compounds that show differential cytotoxicity against isogenic chicken DT40 cell lines with known DNA damage response pathways - wild type cell line (AID 743012). Also: nearly all actives have a fitted effect of over 60% in size. Also: potency is read from the fitted curve at half-maximal effect. A digest of the protocol: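 Wild type DT40, 300 cells/well, ~0.5 h settle at 37 C/5% CO2; compounds in DMSO added by pintool; 40 h at 37 C/5% CO2; CellTiter-Glo, 30 min RT; luminescence.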

Assay [10] in a line: qHTS assay for identifying genotoxic compounds that show differential cytotoxicity against isogenic chicken DT40 cell lines with known DNA damage response pathways - Rad54/Ku70 mutant cell line (AID 743015). Also: nearly all actives have a fitted effect of over 60% in size. Also: potency is read from the fitted curve at half-maximal effect.
For assay [11], the target named is Estrogen receptor (Homo sapiens) (UniProt P03372). The assay can be described thus: qHTS assay to identify small molecule antagonists of the estrogen receptor alpha (ER-alpha) signaling pathway (AID 743069; active = well fitted curve in the direction sought with a large enough effect in the signal ratio in the repeat runs, not every such curve was filed as active; inconclusive = weak or mixed curves, or effect the other way; inactive = no such curve, though single readings can be large or run the other way; the % refers to the signal ratio; also: potency is read from the fitted curve at half-maximal effect). Summed up:
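Reporter cells (ER-alpha-bla, HEK293 background) are conditioned overnight in stripped-serum medium (2% charcoal-stripped FBS). Compound and 17beta-estradiol exposure runs 18 hr at 37C, 5% CO2.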

Assay [12] has the same target. The assay can be described thus: qHTS assay to identify small molecule agonists of the estrogen receptor alpha (ER-alpha) signaling pathway (AID 743075; calls by dose curve;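 also: HEK293 GripTite cells with ER-alpha and UAS-driven beta-lactamase reporter; % is scaled to controls: 0 for no effect and ±100 for the full control effect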).
Assay [13] shares this target. The assay is described as follows: qHTS assay to identify small molecule agonists of the estrogen receptor alpha (ER-alpha) signaling pathway using the BG1 cell line (AID 743079). Also: nearly all actives have a fitted effect of over 20% in size. Also: potency is read from the fitted curve at half-maximal effect. As to activation: % is scaled to controls: 0 for no effect and ±100 for the full control effect. Particulars: BG1Luc4E2 cells, ERE-luciferase agonist, 22 h; activation: at 70.3 µM (top of the series) unless noted.
The nature of assay [14]: qHTS assay to identify small molecule antagonists of the estrogen receptor alpha (ER-alpha) signaling pathway using the BG1 cell line (AID 743080; calls by dose curve;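 also: BG1 cells stimulated with 17beta-estradiol alongside compound; nearly all actives have a fitted effect of over 25% in size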; also: potency is read from the fitted curve at half-maximal effect). A digest of the protocol:
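Quantitative HTS on the Tox21 10K library: BG1 cells with endogenous ER-alpha and ERE-luciferase reporter, 17beta-estradiol stimulation, 21.5 h compound exposure, luminescence endpoint with parallel fluorescence cytotoxicity counter-read.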

The nature of assay [15]: qHTS assay for identifying genotoxic compounds that show differential cytotoxicity against isogenic chicken DT40 cell lines with known DNA damage response pathways - Rev3 mutant cell line (AID 743014). Also: nearly all actives have a fitted effect of over 55% in size. Also: potency is read from the fitted curve at half-maximal effect.
Assay [16] addresses Androgen receptor (Homo sapiens) (UniProt P10275). The assay can be described thus: qHTS assay to identify small molecule antagonists of the androgen receptor (AR) signaling pathway (AID 743035; active = well fitted inhibition curve with a large enough effect in the signal ratio in the repeat runs, not every such curve was filed as active; inconclusive = weak or mixed curves, or effect the other way; inactive = no such curve, though single readings can be large or run the other way; the % refers to the signal ratio; also: potency is read from the fitted curve at half-maximal effect). A digest of the protocol:
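Fluorescence from a beta-lactamase FRET substrate (LiveBLAzer B/G, 2 h, room temperature) measured inhibition of R1881-stimulated signaling in GeneBLAzer AR-UAS-bla HEK293 cells exposed to compound for 16 h at 37C.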

The target is the same in assay [17]. The assay is described as follows: qHTS assay to identify small molecule agonists of the androgen receptor (AR) signaling pathway using the MDA cell line (AID 743040; also: % is scaled to controls: 0 for no effect and ±100 for the full control effect; nearly all actives have a fitted effect of over 20% in size). Particulars: MDA-kb2 AR-luc cells, MMTV luciferase, 16 h, stronger effect = higher value. A digest of the protocol: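 Human breast carcinoma MDA-kb2 reporter cells (MMTV-luc, AR/GR elements) were treated for 16 h at 37C in 0% CO2 following a 5 h settling period. Signal was quantified by ONE-Glo luminescence.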

Assay [18] shares this target. The assay can be described thus: qHTS assay to identify small molecule antagonists of the androgen receptor (AR) signaling pathway using the MDA cell line (AID 743042; also: nearly all actives have a fitted effect of over 55% in size; also: potency is read from the fitted curve at half-maximal effect). Summed up: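 MDA-kb2 breast carcinoma cells carrying MMTV-luciferase (AR/GR responsive) were co-treated with compounds and the agonist R1881 for 16 h at 37C. Inhibition read as ONE-Glo luminescence; CellTiter-Fluor fluorescence measured in parallel for cytotoxicity.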

Assay [19] has the same target. The assay can be described thus: qHTS assay to identify small molecule agonists of the androgen receptor (AR) signaling pathway (AID 743036; active = well fitted activation curve with a large enough effect in the signal ratio in the repeat runs, with a control signal flat, not every such curve was filed as active; inconclusive = weak or mixed curves, or effect the other way; inactive = no such curve, though single readings can be large or run the other way; the % refers to the signal ratio; also: % is scaled to controls: 0 for no effect and ±100 for the full control effect). Summed up:
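AR-bla HEK293 cells, 2,000/well; 4 h preincubation 37C/5% CO2; compound (DMSO) 16 h at 37C; LiveBLAzer B/G FRET substrate 2 h RT; fluorescence intensity read-out.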

Androgen receptor (Homo sapiens), sequence (P10275 whole entry, looked up): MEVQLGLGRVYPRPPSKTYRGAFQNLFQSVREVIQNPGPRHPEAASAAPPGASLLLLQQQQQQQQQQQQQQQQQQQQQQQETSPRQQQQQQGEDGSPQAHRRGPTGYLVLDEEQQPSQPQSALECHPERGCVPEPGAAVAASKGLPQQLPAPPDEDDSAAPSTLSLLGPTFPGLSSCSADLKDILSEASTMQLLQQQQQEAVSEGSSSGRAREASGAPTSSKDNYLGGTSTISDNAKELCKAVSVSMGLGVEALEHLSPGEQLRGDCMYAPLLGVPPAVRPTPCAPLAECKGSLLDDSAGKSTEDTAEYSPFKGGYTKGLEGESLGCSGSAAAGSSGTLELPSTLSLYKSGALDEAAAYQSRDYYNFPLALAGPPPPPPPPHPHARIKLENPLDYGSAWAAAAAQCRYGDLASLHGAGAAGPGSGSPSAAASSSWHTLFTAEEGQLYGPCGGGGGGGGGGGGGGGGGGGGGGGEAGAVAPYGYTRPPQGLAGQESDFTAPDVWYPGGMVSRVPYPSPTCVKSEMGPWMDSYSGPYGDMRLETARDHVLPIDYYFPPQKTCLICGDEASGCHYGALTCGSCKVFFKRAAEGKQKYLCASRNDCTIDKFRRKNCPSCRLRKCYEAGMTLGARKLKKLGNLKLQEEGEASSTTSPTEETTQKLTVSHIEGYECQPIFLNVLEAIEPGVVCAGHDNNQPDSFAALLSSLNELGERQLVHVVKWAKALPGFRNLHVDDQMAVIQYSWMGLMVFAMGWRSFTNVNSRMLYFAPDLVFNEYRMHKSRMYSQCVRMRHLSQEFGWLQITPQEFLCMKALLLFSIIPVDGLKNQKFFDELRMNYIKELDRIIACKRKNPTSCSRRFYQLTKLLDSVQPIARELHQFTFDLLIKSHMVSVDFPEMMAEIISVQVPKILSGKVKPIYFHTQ
Estrogen receptor (Homo sapiens), sequence (P03372 whole entry, looked up): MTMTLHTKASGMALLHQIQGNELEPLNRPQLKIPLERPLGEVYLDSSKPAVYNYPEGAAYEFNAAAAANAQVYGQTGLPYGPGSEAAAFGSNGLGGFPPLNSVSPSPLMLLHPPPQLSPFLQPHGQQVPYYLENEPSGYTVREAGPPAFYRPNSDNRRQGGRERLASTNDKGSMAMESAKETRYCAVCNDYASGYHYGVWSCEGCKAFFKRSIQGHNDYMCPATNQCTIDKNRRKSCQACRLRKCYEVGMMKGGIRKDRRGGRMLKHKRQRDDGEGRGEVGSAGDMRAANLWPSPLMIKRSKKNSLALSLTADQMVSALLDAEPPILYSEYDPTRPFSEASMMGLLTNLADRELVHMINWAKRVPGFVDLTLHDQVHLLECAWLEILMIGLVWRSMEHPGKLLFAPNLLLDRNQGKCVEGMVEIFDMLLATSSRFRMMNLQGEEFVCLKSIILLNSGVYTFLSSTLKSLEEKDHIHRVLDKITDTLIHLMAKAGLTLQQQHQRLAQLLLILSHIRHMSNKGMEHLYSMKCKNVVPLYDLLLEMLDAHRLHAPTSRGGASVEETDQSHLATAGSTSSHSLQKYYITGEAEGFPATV
Aromatase (Homo sapiens), sequence (P11511 whole entry, looked up): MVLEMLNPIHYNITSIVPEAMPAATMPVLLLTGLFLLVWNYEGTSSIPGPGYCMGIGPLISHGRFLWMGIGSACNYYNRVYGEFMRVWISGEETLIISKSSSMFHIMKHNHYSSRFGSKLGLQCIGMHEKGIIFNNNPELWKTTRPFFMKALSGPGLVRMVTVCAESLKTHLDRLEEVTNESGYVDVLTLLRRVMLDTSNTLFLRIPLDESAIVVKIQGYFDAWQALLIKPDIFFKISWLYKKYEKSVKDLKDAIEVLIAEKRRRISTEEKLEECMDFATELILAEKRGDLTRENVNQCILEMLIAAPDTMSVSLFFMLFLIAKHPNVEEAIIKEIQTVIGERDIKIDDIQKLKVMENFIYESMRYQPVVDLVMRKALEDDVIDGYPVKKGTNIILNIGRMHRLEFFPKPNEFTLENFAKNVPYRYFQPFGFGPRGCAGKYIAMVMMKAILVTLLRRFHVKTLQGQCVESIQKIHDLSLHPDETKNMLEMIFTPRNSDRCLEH

With `O=C1Nc2ccc(Cl)cc2C(c2ccccc2)=NC1O` (centres undefined), the Potency entry in assay [1], in assay [2], in [3], in assay [4], in [6] and in assay [7] was “inactive” throughout. The Potency result (in assay [8]; with Aromatase (Homo sapiens)) was “inactive” each time. Moreover, the Potency in [5] is 54.9 µM (active).
`O=S(=O)(O)C(F)(F)C(F)(F)C(F)(F)C(F)(F)C(F)(F)C(F)(F)C(F)(F)C(F)(F)F`: the Potency result in [1], in assay [2], in assay [3], in [6], in assay [7] and in [8] was “inactive” each time. In addition, in the assay with Aromatase (Homo sapiens), the Potency entry is “inactive”. Also, the Potency entry in assay [9] is “inactive and 54.5 µM (active)”; in [4], 47.2 µM (active); in assay [5] it was 51.9 µM (active) and 61.1 µM (active).
On to `Oc1ccc(Cl)cc1Cl`, for which the Potency entry in assay [1], in assay [9], in assay [10], in assay [2], in assay [3] and in [4] was “inactive” throughout. Besides, the Potency entry in [5], in assay [6], in [11], in assay [12], in assay [13] and in assay [14] was “inactive” in each case. The Potency entry (in [8]; with Aromatase (Homo sapiens)) was “inactive” throughout.
On to `Clc1cccc(Cl)c1`, for which the Potency entry in assay [1], in assay [9], in assay [10], in assay [2], in assay [3] and in [4] was “inactive” throughout. In addition, the Potency entry (in assay [5]; in [6]; in [7]; in [8]; with Aromatase (Homo sapiens)) was “inactive” throughout.
Regarding `Cc1cccc(N=Nc2ccc(N(C)C)cc2)c1`, the Potency result in assay [1], in assay [2], in assay [3], in assay [4], in assay [5] and in [6] was “inactive” throughout. The Potency result (in assay [11]; in assay [7]; in [12]; with Aromatase (Homo sapiens)) was “inactive” in each case. Besides, the Potency result in assay [15] was “inactive and 27.3 µM (active)”; in [10], “inactive and 27.3 µM (active)”; in [13], 139 nM (active) and 864 nM (active); in assay [8], 31.2 µM (active) and 27.3 µM (active).
Regarding `CCOC(=O)c1ccccc1N`, the Potency result in assay [1], in assay [9], in [10], in assay [2], in assay [3] and in assay [4] was “inactive” throughout. For the same molecule, the Potency result in assay [5], in [6], in assay [11], in [7], in [12] and in assay [13] was “inactive” in each case. Besides, the Potency result (in assay [14]; in assay [8]; in the assay with Aromatase (Homo sapiens)) was “inactive” in each case.
For the molecule `Oc1ccc(Cl)cc1Cc1ccccc1`, the Potency in [9] is 21.1 µM (active) and 6.19 µM (active); in assay [10], 29.8 µM (active) and 48.6 µM (active) and 16.5 µM (active); in assay [2], “inactive and 38.9 µM (active) and 39.4 µM (active)”; in [16] it was 19.5 µM (active); in assay [18] it was “inactive and 54.5 µM (active)”; in [4] it was 48.6 µM (active) and 36.7 µM (active). In addition, the Potency in [5] was 54.5 µM (active) and 43.3 µM (active); in assay [7] it was “inactive and 49 µM (active) and 12.4 µM (active)”; with Aromatase (Homo sapiens) it was 27.3 µM (active) and 30.9 µM (active). Moreover, the activity change was -0.884% (inactive) and -9.7% (inactive) in assay [17] (at 70.3 µM (top of the series)); -7.19% (inactive) in assay [17] (at 95 µM (top of the series)). Also, the Potency entry in assay [3], in assay [6] and in assay [8] was “inactive” throughout.
Consider `Brc1ccc(Br)cc1`, for which the Potency entry in [1], in [9], in assay [10], in [2], in assay [3] and in assay [4] was “inactive” each time. Further, the Potency result (in assay [5]; in assay [6]; in assay [7]; in assay [8]; in the assay with Aromatase (Homo sapiens)) was “inactive” in each case.
For the molecule `C=C(C)C#N`, the Potency result in [1], in assay [9], in assay [10], in assay [2], in assay [3] and in assay [4] was “inactive” in each case. In addition, the Potency entry in assay [5], in assay [6], in assay [11], in assay [7], in assay [12] and in assay [13] was “inactive” each time. In addition, the Potency entry (in assay [14]; in assay [8]; in the assay with Aromatase (Homo sapiens)) was “inactive” each time.
Regarding `COP(=S)(OC)Oc1ccc(Sc2ccc(OP(=S)(OC)OC)cc2)cc1`, the Potency entry in assay [1], in assay [19], in assay [3], in assay [4], in assay [5] and in assay [6] was “inactive” in each case. Moreover, the Potency result (in [7]; in [12]; in assay [8]; in the assay with Aromatase (Homo sapiens)) was “inactive” throughout. Also, the Potency in [9] was 29.8 µM (active) and 68.6 µM (active); in assay [16], 54.9 µM (active); in [18] it was 61.1 µM (active); in assay [11] it was 21.9 µM [inconclusive] (active); in assay [14], 29.8 µM (active). The activity change in assay [17] (at 70.3 µM (top of the series)) was -9.3% (inactive) and -9.83% (inactive).

For the origin of these results see PubChem BioAssay (Tox21).
